Laboratory results reported in PubChem BioAssay (EPA / NIEHS).
Inconclusive results are not listed. Activity calls are given as the source filed them. How the source made its calls, unless noted: active means hit-call score of the fitted dose curve at least 0.9, where 1 is the maximum; inactive means score below 0.9.

How the values were obtained:
[1] = ACEA_ER_80hr: ACEA Biosciences xCELLigence Real-Time Cell Analysis on Estrogen Receptor Agonism for Proliferation (AID 2282667; active means hit-call score of the fitted dose curve at least 0.9, where 1 is the maximum); conditions: T47D proliferation, impedance (xCELLigence), 80 h
Summary of the method: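 T-47D cells monitored by electrical impedance (xCELLigence) with compound present throughout; 80 h timepoint, positive-direction fitting versus DMSO. Eight-point 1:4 dilutions from 100 uM final, duplicate plates.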

[2] = ATG_CRE_CIS: Attagene CIS-FACTORIAL HepG2 Assay for human cAMP Responsive Element (CRE) binding protein 3 (AID 2282926); conditions: HepG2 CRE cis-reporter, Attagene multiplexed mRNA; actives raise or lower the signal
Summary of the method: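 Induced reporter mRNA from a CRE cis element, measured in HepG2 among many multiplexed units at 24 h. Detection used RT-PCR plus capillary electrophoresis of fluorescent fragments; DMSO served as negative control.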

[3] = molecular target: CCAAT/enhancer-binding protein beta (Homo sapiens) (UniProt P17676); experiment: ATG_C_EBP_CIS: Attagene CIS-FACTORIAL HepG2 Assay for human CCAAT/Enhancer Binding Protein (C/EBP) beta (AID 2282927); conditions: HepG2 Attagene cis-factorial transcription factor reporter; actives raise or lower the signal
CCAAT/enhancer-binding protein beta (Homo sapiens), sequence (P17676 whole entry, looked up): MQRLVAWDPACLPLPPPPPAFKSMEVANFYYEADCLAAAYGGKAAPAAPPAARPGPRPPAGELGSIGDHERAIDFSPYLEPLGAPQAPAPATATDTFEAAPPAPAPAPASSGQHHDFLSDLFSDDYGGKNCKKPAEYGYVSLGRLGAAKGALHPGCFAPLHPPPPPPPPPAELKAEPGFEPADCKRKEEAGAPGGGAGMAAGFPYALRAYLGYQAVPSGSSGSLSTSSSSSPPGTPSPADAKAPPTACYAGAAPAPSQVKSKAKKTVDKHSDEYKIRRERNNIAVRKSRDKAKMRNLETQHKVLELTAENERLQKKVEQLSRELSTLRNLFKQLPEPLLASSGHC
Summary of the method: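 RT-PCR/capillary electrophoresis fluorescence of reporter mRNA, 24 h post-dose, in HepG2 cells carrying transfected cis-promoter reporter units. Bidirectional curve fitting against DMSO baseline captures gain or loss of signal.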

[4] = ATG_CMV_CIS: Attagene CIS-FACTORIAL HepG2 Assay for human CMV (Internal Marker) (AID 2282928); conditions: HepG2 CMV promoter reporter, transcription factor profiling; actives raise or lower the signal;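 further: endpoint acts as a background internal control marker rather than a target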
Summary of the method: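 Reporter transcripts from transfected HepG2 cells are isolated after 24 h of chemical dosing, reverse-transcribed and amplified. Fragments labeled with 6-FAM are cut with HpaI and quantified by capillary electrophoresis; DMSO defines baseline.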

[5] = ATG_DR4_LXR_CIS: Attagene CIS-FACTORIAL HepG2 Assay for human Liver X Receptor (LXR), DR4 submotif (AID 2282929); conditions: HepG2 Attagene DR4 cis-reporter, mRNA transcription; actives raise or lower the signal
Summary of the method: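 Transiently transfected HepG2 liver cells; cis-regulated reporters; 24 h dosing. RT-PCR plus CE read-out of reporter mRNA. DMSO baseline, bidirectional curve fitting.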

[6] = molecular target: Aryl hydrocarbon receptor (Homo sapiens) (UniProt P35869); experiment: ATG_Ahr_CIS: Attagene CIS-FACTORIAL HepG2 Assay for human Aryl Hydrocarbon Receptor (Ahr) (AID 2282930); conditions: HepG2 AhR cis-factorial reporter transcription; actives raise or lower the signal
Aryl hydrocarbon receptor (Homo sapiens), sequence (P35869 whole entry, looked up): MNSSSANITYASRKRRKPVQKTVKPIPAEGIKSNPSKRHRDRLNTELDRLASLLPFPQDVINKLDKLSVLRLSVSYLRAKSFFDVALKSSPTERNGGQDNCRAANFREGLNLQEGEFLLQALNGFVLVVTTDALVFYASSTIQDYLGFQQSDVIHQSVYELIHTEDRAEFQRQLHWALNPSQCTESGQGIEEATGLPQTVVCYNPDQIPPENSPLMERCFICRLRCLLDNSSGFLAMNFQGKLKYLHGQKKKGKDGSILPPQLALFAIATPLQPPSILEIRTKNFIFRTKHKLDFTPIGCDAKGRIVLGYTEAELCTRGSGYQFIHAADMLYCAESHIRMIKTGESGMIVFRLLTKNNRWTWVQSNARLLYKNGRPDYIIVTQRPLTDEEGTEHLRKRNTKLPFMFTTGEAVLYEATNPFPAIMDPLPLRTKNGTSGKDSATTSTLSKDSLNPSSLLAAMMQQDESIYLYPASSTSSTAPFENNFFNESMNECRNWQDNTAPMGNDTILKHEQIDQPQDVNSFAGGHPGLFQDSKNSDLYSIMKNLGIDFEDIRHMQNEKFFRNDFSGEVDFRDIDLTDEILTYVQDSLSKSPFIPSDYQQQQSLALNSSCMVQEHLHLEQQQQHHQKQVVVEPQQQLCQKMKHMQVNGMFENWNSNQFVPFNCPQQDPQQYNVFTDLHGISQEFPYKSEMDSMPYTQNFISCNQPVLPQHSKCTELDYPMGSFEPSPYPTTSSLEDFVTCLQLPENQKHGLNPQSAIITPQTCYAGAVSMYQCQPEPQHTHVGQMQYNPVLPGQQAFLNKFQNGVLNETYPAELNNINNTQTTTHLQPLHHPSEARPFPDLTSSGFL
Summary of the method: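 HepG2 cells transiently transfected with cis-element-driven multiplexed reporter transcription units; endogenous transcription factor activity measured as reporter mRNA 24 h after dosing. RT-PCR, 6-FAM labelling, HpaI digestion, capillary electrophoresis; bidirectional fitting versus DMSO baseline.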

[7] = ATG_AP_1_CIS: Attagene CIS-FACTORIAL HepG2 Assay for human Activator Protein 1 (AP-1) (AID 2282931); conditions: HepG2 Attagene cis-factorial AP-1 reporter mRNA; actives raise or lower the signal
Summary of the method: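 We transfected HepG2 cells transiently with a set of cis-regulated reporter transcription units, dosed them for 24 h, and quantified reporter mRNA via RT-PCR and capillary electrophoresis, scoring gain or loss of signal relative to DMSO.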

[8] = ATG_BRE_CIS: Attagene CIS-FACTORIAL HepG2 Assay for human Bone Morphogenetic Protein (BMP) Response Element (BRE) (AID 2282933); conditions: HepG2 BMP response element reporter, Attagene transcription factor profiling; actives raise or lower the signal
Summary of the method: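 A HepG2 multiplex reporter system measured inducible reporter mRNA 24 h post-dosing. Detection: RT-PCR, 6-FAM primer extension, HpaI digestion, capillary electrophoresis. Activity fitted bidirectionally relative to DMSO.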

[9] = molecular target: Retinoic acid receptor alpha (Homo sapiens) (UniProt P10276); experiment: ATG_DR5_RAR_CIS: Attagene CIS-FACTORIAL HepG2 Assay for human Retinoic Acid Receptor Alpha (RARE), DR5 submotif (AID 2282934); conditions: HepG2 Attagene cis-factorial RARE DR5 reporter, mRNA; actives raise or lower the signal
Retinoic acid receptor alpha (Homo sapiens), sequence (P10276 whole entry, looked up): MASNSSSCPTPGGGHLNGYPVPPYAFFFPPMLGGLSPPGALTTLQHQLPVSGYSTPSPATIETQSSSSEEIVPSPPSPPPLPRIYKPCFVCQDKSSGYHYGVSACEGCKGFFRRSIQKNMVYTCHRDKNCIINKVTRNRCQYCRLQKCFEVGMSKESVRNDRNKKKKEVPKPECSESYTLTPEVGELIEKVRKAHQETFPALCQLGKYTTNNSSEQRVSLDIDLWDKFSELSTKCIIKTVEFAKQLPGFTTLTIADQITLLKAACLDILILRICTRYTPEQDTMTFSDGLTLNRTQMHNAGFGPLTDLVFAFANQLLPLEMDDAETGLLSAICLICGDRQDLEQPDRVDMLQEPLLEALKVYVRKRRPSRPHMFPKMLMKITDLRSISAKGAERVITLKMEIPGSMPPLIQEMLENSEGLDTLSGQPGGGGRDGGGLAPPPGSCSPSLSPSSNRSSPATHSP
Summary of the method: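 HepG2 cells transiently transfected with multiplexed reporter units under cis (DR5 RARE) promoters, so endogenous transcription factor activity is measured. After 24 h compound exposure, reporter mRNA is quantified by RT-PCR with fluorescent labelling and capillary electrophoresis; bidirectional fitting versus DMSO.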

[10] = molecular target: Transcription factor E2F1 (Homo sapiens) (UniProt Q01094); experiment: ATG_E2F_CIS: Attagene CIS-FACTORIAL HepG2 Assay for human E2F Transcription Factor 1 (AID 2282935); conditions: HepG2 Attagene cis-reporter, E2F reporter RNA transcripts; actives raise or lower the signal
Transcription factor E2F1 (Homo sapiens), sequence (Q01094 whole entry, looked up): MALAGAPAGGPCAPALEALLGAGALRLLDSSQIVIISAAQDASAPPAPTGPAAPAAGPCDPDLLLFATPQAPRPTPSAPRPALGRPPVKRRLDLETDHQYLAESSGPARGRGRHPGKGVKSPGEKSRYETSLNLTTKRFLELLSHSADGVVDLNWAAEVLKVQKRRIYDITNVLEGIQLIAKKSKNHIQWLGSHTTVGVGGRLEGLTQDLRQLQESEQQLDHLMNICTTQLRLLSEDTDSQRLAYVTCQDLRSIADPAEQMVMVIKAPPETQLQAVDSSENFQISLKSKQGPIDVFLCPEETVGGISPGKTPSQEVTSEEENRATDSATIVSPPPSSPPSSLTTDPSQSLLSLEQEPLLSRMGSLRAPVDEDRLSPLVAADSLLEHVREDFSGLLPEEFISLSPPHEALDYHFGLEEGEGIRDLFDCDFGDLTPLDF
Summary of the method: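 First, HepG2 cells were transfected with reporter transcription units. Next, they were dosed for 24 h. Then RNA was isolated, converted to cDNA, PCR-amplified, FAM-labeled, HpaI-digested and analyzed by capillary electrophoresis.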

[11] = ATG_E_Box_CIS: Attagene CIS-FACTORIAL HepG2 Assay for human Enhancer Box (E-box) (AID 2282936); conditions: HepG2 E-box cis-reporter transcription, actives raise or lower the signal
Summary of the method: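 Endogenous transcription factor activity was sensed in human HepG2 liver cells through transfected cis-promoter reporter units. After 24 h of dosing, total RNA was reverse-transcribed and reporter cDNA resolved by capillary electrophoresis.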

[12] = ATG_M_61_CIS: Attagene CIS-FACTORIAL HepG2 Assay for M61 Transcription Factor (Internal Marker) (AID 2282937); conditions: HepG2 Attagene CIS-FACTORIAL M61 internal marker reporter; actives raise or lower the signal
Summary of the method: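 Multiplexed reporter mRNA assay, HepG2 human hepatoma cells, 24 h treatment. Signal: FAM-labelled, HpaI-digested RT-PCR fragments by CE. Fit: bidirectional, baseline DMSO.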

[13] = ATG_M_19_CIS: Attagene CIS-FACTORIAL HepG2 Assay for M19 Transcription Factor (Internal Marker) (AID 2282939); conditions: HepG2 Attagene CIS-FACTORIAL M19 internal marker reporter; actives raise or lower the signal
Summary of the method: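 Chemical-treated HepG2 (24 h) with MRTU constructs; reporter transcripts detected by fluorescent RT-PCR fragment analysis on capillary electrophoresis. Internal background marker, DMSO as baseline.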

[14] = ATG_ERE_CIS: Attagene CIS-FACTORIAL HepG2 Assay for Estrogen Response Element (ERE) (AID 2282940); conditions: HepG2 ERE cis-reporter, Attagene RNA transcript; actives raise or lower the signal
Summary of the method: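 Human liver cells (HepG2) bearing transiently transfected, promoter-regulated reporter units were exposed 24 h. Reporter mRNA induction was detected by capillary electrophoresis of labelled RT-PCR products and fitted bidirectionally to DMSO.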

[15] = ATG_Ets_CIS: Attagene CIS-FACTORIAL HepG2 Assay for human Erythroblast Transformation Specific (ETS) (AID 2282941); conditions: HepG2 ETS cis-reporter transcription, actives raise or lower the signal
Summary of the method: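 Bidirectional fit versus DMSO of reporter mRNA signal, detected by RT-PCR and capillary electrophoresis in HepG2 cells transiently transfected with cis-element reporters and dosed 24 h.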

[16] = molecular target: Hepatocyte nuclear factor 3-beta (Homo sapiens) (UniProt Q9Y261); experiment: ATG_FoxA2_CIS: Attagene CIS-FACTORIAL HepG2 Assay for human Forkhead box A2 (FOXA2) (AID 2282942); conditions: HepG2 cis-reporter transcription factor activity, 24 h; actives raise or lower the signal
Hepatocyte nuclear factor 3-beta (Homo sapiens), sequence (Q9Y261 whole entry, looked up): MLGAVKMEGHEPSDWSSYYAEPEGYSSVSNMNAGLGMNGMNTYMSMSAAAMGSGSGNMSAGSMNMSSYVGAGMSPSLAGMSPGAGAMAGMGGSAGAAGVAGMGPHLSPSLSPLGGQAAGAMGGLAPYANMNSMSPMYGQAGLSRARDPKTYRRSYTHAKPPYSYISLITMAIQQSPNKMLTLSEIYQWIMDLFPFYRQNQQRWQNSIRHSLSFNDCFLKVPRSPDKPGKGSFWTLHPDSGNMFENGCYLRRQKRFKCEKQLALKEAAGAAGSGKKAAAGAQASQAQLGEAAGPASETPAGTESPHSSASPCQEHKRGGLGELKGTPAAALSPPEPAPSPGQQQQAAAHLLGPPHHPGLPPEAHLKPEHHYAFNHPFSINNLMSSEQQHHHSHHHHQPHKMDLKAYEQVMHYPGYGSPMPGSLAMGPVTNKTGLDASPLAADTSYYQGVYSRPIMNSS
Summary of the method: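 Multiplexed cis-element reporter assay in transiently transfected HepG2. Twenty-four hours post-dosing, RNA was reverse-transcribed, amplified, FAM-labelled, HpaI-digested and separated by CE. Activity gain or loss relative to DMSO.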

[17] = ATG_FoxO_CIS: Attagene CIS-FACTORIAL HepG2 Assay for human Forkhead box O (FoxO) (AID 2282943); conditions: HepG2 Attagene cis-reporter, FoxO element, mRNA; actives raise or lower the signal
Summary of the method: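 HepG2 cells transiently transfected with cis-promoter-driven multiple reporter transcription units; 24 h after chemical dosing, reporter mRNA quantified by RT-PCR, fluorescent primer extension, HpaI digestion and capillary electrophoresis. Bidirectional fitting versus DMSO baseline.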

[18] = ATG_GATA_CIS: Attagene CIS-FACTORIAL HepG2 Assay for human GATA Binding Protein (AID 2282944); conditions: HepG2 GATA cis-element reporter, Attagene multiplex mRNA; actives raise or lower the signal
Summary of the method: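 Transfected cis-reporter HepG2 cells were treated with chemicals for 24 hours. Total RNA was then converted to cDNA, amplified with reporter-specific primers and analysed by fluorescent capillary electrophoresis, using DMSO-treated wells as baseline.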

[19] = ATG_AP_2_CIS: Attagene CIS-FACTORIAL HepG2 Assay for human Activator Protein 2 (AP-2) (AID 2282932); conditions: HepG2 AP-2 cis-reporter, Attagene transcription factor profiling; actives raise or lower the signal
Summary of the method: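 Cells (HepG2) transfected with promoter-driven reporter constructs, treated 24 h. Total RNA reverse-transcribed, reporter cDNA PCR-amplified, FAM-labelled by primer extension, digested, resolved by capillary electrophoresis. Activity fitted both directions versus DMSO.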

[20] = ATG_EGR_CIS: Attagene CIS-FACTORIAL HepG2 Assay for human Early Growth Response 1 (EGR1) (AID 2282938); conditions: HepG2 Attagene CIS-FACTORIAL EGR reporter mRNA; actives raise or lower the signal
Summary of the method: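 Multiplexed cis-reporter system in human hepatoma HepG2 cells, transiently transfected. Cells are dosed for 24 h; reporter transcripts are amplified, fluorescently tagged and sized by capillary electrophoresis, with DMSO as negative control.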

Measured: AC50

CC(C)CCOCc1ccccc1
not listed: [19] | [20]
inactive: all other assays above

CC(C)(C)N
not listed: [8] | [11]
inactive: all other assays above

CCOC(=O)C1=NN(c2ccc(Cl)cc2Cl)C(C)(C(=O)OCC)C1 (configuration not stated)
active: [7] 164 µM
not listed: [8] | [12] | [17] | [20]
inactive: all other assays above

CCN1CCCC1=O
not listed: [8] | [12]
inactive: all other assays above

CCCCC(CC)COC(=O)/C=C/c1ccc(OC)cc1 (configuration not stated)
not listed: [9] | [19]
inactive: all other assays above

CC1=NN(c2ccc(S(=O)(=O)O)cc2)C(=O)C1N=Nc1ccccc1 (configuration not stated)
active: [6] 10.7 µM
not listed: [7]
inactive: all other assays above

CCCCOCCOC(=O)COc1ccc(Cl)cc1Cl
active: [1] 10.8 µM
not listed: [19]
inactive: all other assays above

CC(=O)OC1CCCCC1
not listed: [9] | [11]
inactive: all other assays above

CCOc1ccc(NC(N)=O)cc1
not listed: [11] | [19]
inactive: all other assays above

CC(=O)OCc1ccccc1
not listed: [19]
inactive: all other assays above

C=C(C)C(=O)OCC(O)COc1ccc(C(C)(C)c2ccc(OCC(O)COC(=O)C(=C)C)cc2)cc1 (configuration not stated)
active: [7] 63.7 µM | [20] 39.8 µM | [15] 100 µM | [18] 166 µM
not listed: [8] | [11]
inactive: all other assays above

Nc1ccc(O)c([N+](=O)[O-])c1
active: [6] 13.9 µM
not listed: [8] | [9]
inactive: all other assays above

CC1CCC(C(C)(C)S)C(=O)C1 (configuration not stated)
not listed: [19]
inactive: all other assays above

CCCCNS(=O)(=O)c1ccccc1
not listed: [8]
inactive: all other assays above

CC(C)COC(=O)CC(C(=O)OCC(C)C)S(=O)(=O)O (configuration not stated)
not listed: [17] | [19] | [20]
inactive: all other assays above
